37 compounds from the supplement of paper PMC6331611 can be followed below.

The subject of the experiment is Salmonella enterica serovar Typhimurium SL1344. Put plainly: normalized intracellular growth (luminescence, IQM-normalized) in RAW264.7 macrophages (fraction of plate interquartile mean); higher = more bacterial growth (less inhibition). The following applies: 10 µM.

Structures are written as SMILES. ± gives the standard deviation of the averaged measurements. Over roughly 1,600 compounds, “normalized intracellular growth (luminescence, IQM-normalized) in RAW264.7 macrophages” has its median near 1; the lowest 2% begin near 0.43. The full list was thinned out, with the lowest values kept by preference.

On to `NC(=O)c1ccccc1O`, for which the normalized intracellular growth reads like this: (time point: T3 (3 h)) 1.04 ± 0.085; (time point: Tfinal (~6 h)) 0.978 ± 0.036.
Turning to `O=C(O)CN(CCN(CC(=O)O)CC(=O)O)CC(=O)O.[Na+].[Na+].[Na+]`, the normalized intracellular growth is, setting by setting: (time point: T3 (3 h)) 1.03 ± 0.021; (time point: Tfinal (~6 h)) 1.54 ± 0.093.
`OC[C@H]1O[C@@H](O[C@H]2[C@H](O)[C@@H](O)C(O)O[C@@H]2CO)[C@H](O)[C@@H](O)[C@H]1O` (some centres undefined): the normalized intracellular growth stood at 1.05 ± 0.022 (time point: T3 (3 h)) and 1.04 ± 0.026 (time point: Tfinal (~6 h)).
With `C[C@@H]1NC(=O)[C@@H](N)CNC(=O)[C@H](C2CCNC(=N)N2)NC(=O)/C(=C/NC(N)=O)NC(=O)[C@H](CNC(=O)CC(N)CCCN)NC1=O.N=C1NCC[C@H]([C@@H]2NC(=O)/C(=C/NC(N)=O)NC(=O)[C@H](CNC(=O)C[C@@H](N)CCCN)NC(=O)[C@H](CO)NC(=O)[C@@H](N)CNC2=O)N1`, the normalized intracellular growth by setting is: (time point: T3 (3 h)) 0.976 ± 0.016; (time point: Tfinal (~6 h)) 0.966 ± 0.059.
With `Cn1nnnc1SCC1=C(C(=O)O)N2C(=O)[C@@H](NC(=O)[C@H](OC=O)c3ccccc3)[C@H]2SC1`, the normalized intracellular growth runs as follows: (time point: T3 (3 h)) 0.866 ± 0.094; (time point: Tfinal (~6 h)) 0.979 ± 0.024.
`Cc1cc2nc3c(=O)[nH]c(=O)nc-3n(CC(O)C(O)C(O)COP(=O)(O)O)c2cc1C` (centres undefined) showed a normalized intracellular growth (time point: T3 (3 h)) of 0.886 ± 0.064 and a normalized intracellular growth (time point: Tfinal (~6 h)) of 1.08 ± 0.19.
For `C1CNCCN1`, in that order: 0.991 ± 0.091 and 0.655 ± 0.077.
As for `CC1=C(C(=O)O)N2C(=O)[C@@H](NC(=O)[C@H](N)c3ccccc3)[C@H]2SC1`, the normalized intracellular growth is, setting by setting: (time point: T3 (3 h)) 1.017 ± 0.0017; (time point: Tfinal (~6 h)) 1.07 ± 0.1.
In the same order, the values of `C[C@H]1O[C@@H](O[C@H]2[C@@H](O)C[C@H](O[C@H]3[C@@H](O)C[C@H](O[C@H]4CC[C@@]5(C)[C@H](CC[C@@H]6[C@@H]5CC[C@]5(C)[C@@H](C7=CC(=O)OC7)CC[C@]65O)C4)O[C@@H]3C)O[C@@H]2C)C[C@H](O)[C@@H]1O` are 1.03 ± 0.042 and 1.08 ± 0.087.
In the case of `CCCCc1nc(Cl)c(CO)n1Cc1ccc(-c2ccccc2-c2nnn[nH]2)cc1`, the normalized intracellular growth is, setting by setting: (time point: T3 (3 h)) 0.909 ± 0.056; (time point: Tfinal (~6 h)) 0.215 ± 0.0058.
For the compound `COc1ccc(Cc2cnc(N)nc2N)cc1OC`, the normalized intracellular growth (time point: T3 (3 h)) was 0.784 ± 0.028 and the normalized intracellular growth (time point: Tfinal (~6 h)) is 0.17 ± 0.021.
In the case of `CCCCC(=O)N(Cc1ccc(-c2ccccc2-c2nnn[nH]2)cc1)[C@H](C(=O)O)C(C)C`, the normalized intracellular growth reads like this: (time point: T3 (3 h)) 0.881 ± 0.033; (time point: Tfinal (~6 h)) 0.239 ± 0.016.
Regarding `C[C@@H]1CC2C3C[C@H](F)C4=CC(=O)C=C[C@]4(C)[C@@]3(F)[C@@H](O)C[C@]2(C)[C@@]1(O)C(=O)COC(=O)C(C)(C)C` (some centres undefined), the normalized intracellular growth is 0.961 ± 0.055 (time point: T3 (3 h)) and 0.888 ± 0.12 (time point: Tfinal (~6 h)).
Consider `Cc1cc(-c2ccc(/N=N/c3ccc4c(S(=O)(=O)O)cc(S(=O)(=O)O)c(N)c4c3O)c(C)c2)ccc1/N=N/c1ccc2c(S(=O)(=O)O)cc(S(=O)(=O)O)c(N)c2c1O`, for which the normalized intracellular growth by setting is: (time point: T3 (3 h)) 1.06 ± 0.038; (time point: Tfinal (~6 h)) 1.36 ± 0.084.
As to `CCOc1nc2cccc(C(=O)O)c2n1Cc1ccc(-c2ccccc2-c2nnn[nH]2)cc1`, the normalized intracellular growth runs as follows: (time point: T3 (3 h)) 0.992 ± 0.057; (time point: Tfinal (~6 h)) 1.04 ± 0.034.
Consider `CCCc1nc(C(C)(C)O)c(C(=O)OCc2oc(=O)oc2C)n1Cc1ccc(-c2ccccc2-c2nnn[nH]2)cc1`, for which the normalized intracellular growth was found to be 1 ± 0.026 (time point: T3 (3 h)) and 0.855 ± 0.39 (time point: Tfinal (~6 h)).
With `CC(=O)N[C@@H]([C@@H](O)[C@H](O)[C@H](O)CO)[C@@H](O)CC(=O)C(=O)O`, the normalized intracellular growth is, setting by setting: (time point: T3 (3 h)) 1.02 ± 0.058; (time point: Tfinal (~6 h)) 1.06 ± 0.24.
In the case of `CCOC(=S)SSC(=S)OCC`, the normalized intracellular growth reads like this: (time point: T3 (3 h)) 0.994 ± 0.036; (time point: Tfinal (~6 h)) 0.924 ± 0.067.
As to `S=C=Nc1ccc(N=C=S)cc1`, the normalized intracellular growth was 1.04 ± 0.035 (time point: T3 (3 h)) and 1.01 ± 0.11 (time point: Tfinal (~6 h)).
Consider `COc1cc(Cc2cnc(N)nc2N)cc(OC)c1OC`, for which the normalized intracellular growth runs as follows: (time point: T3 (3 h)) 0.563 ± 0.068; (time point: Tfinal (~6 h)) 0.155 ± 0.025.
For `CCCCC1=NC2(CCCC2)C(=O)N1Cc1ccc(-c2ccccc2-c2nnn[nH]2)cc1`, the normalized intracellular growth is 1.06 ± 0.014 (time point: T3 (3 h)) and 1.14 ± 0.22 (time point: Tfinal (~6 h)).
On to `Cc1ncc(CSSCc2cnc(C)c(O)c2CO)c(CO)c1O`, for which the normalized intracellular growth by setting is: (time point: T3 (3 h)) 0.943 ± 0.057; (time point: Tfinal (~6 h)) 1.06 ± 0.015.
In the same order, the values of `CN(C)c1ccc2nc3ccc(=[N+](C)C)cc-3sc2c1` are 1.29 ± 0.088 and 1.4 ± 0.2.
For `C[C@@H]1CN(c2c(F)c(N)c3c(=O)c(C(=O)O)cn(C4CC4)c3c2F)C[C@H](C)N1`, in that order: 1.08 ± 0.037 and 0.0132 ± 0.002.
`COc1ccc(CN(CCN(C)C)c2ncccn2)cc1`: the normalized intracellular growth by setting is: (time point: T3 (3 h)) 1.1 ± 0.06; (time point: Tfinal (~6 h)) 1.1 ± 0.093.
With `Cc1ccc2c(Br)cc(Br)c(OC(=O)c3ccccc3)c2n1`, the normalized intracellular growth was determined as 0.944 ± 0.025 (time point: T3 (3 h)) and 1.01 ± 0.097 (time point: Tfinal (~6 h)).
As for `COc1cc(/C=C/C(N)=O)cc(OC)c1OC`, the normalized intracellular growth runs as follows: (time point: T3 (3 h)) 1.04 ± 0.084; (time point: Tfinal (~6 h)) 1.03 ± 0.12.
As to `C[C@@H]1CN(c2c(F)c(F)c3c(=O)c(C(=O)O)cn(C4CC4)c3c2F)C[C@H](C)N1`, the normalized intracellular growth was found to be 0.986 ± 0.025 (time point: T3 (3 h)) and 0.0257 ± 0.0074 (time point: Tfinal (~6 h)).
With `C[C@@H]1O[C@@H](OC[C@H]2O[C@@H](Oc3c(-c4ccc(OCCO)c(OCCO)c4)oc4cc(OCCO)cc(O)c4c3=O)[C@H](O)[C@@H](O)[C@@H]2O)[C@H](O)[C@H](O)[C@H]1O`, the normalized intracellular growth amounted to 0.951 ± 0.034 (time point: T3 (3 h)) and 0.746 ± 0.24 (time point: Tfinal (~6 h)).
For `CO/N=C(\C(=O)N[C@@H]1C(=O)N2C(C(=O)O)=C(CSC(=O)c3ccco3)CS[C@H]12)c1csc(N)n1`, the normalized intracellular growth came to 1 ± 0.029 (time point: T3 (3 h)) and 0.0233 ± 0.0029 (time point: Tfinal (~6 h)).
On to `CCCc1nc(C(C)(C)O)c(C(=O)O)n1Cc1ccc(-c2ccccc2-c2nnn[nH]2)cc1`, for which the normalized intracellular growth is, setting by setting: (time point: T3 (3 h)) 1.027 ± 0.0089; (time point: Tfinal (~6 h)) 1.118 ± 0.0057.
In turn, `CO/N=C(\C(=O)N[C@@H]1C(=O)N2C(C(=O)O)=C(COC(N)=O)CS[C@H]12)c1ccco1` had a normalized intracellular growth (time point: T3 (3 h)) of 0.994 ± 0.043 and a normalized intracellular growth (time point: Tfinal (~6 h)) of 0.732 ± 0.083.
In the same order, the values of `CC1=C(C(=O)O)N2C(=O)[C@@H](NC(=O)[C@H](N)c3ccc(O)cc3)[C@H]2SC1` are 0.982 ± 0.0066 and 0.831 ± 0.018.
For `Nc1nc(/C(=C/CC(=O)O)C(=O)N[C@@H]2C(=O)N3C(C(=O)O)=CCS[C@H]23)cs1`, in that order: 0.951 ± 0.059 and 0.0259 ± 0.0032.
Regarding `CO/N=C(\C(=O)N[C@@H]1C(=O)N2C(C(=O)OC(C)OC(C)=O)=C(COC(N)=O)CS[C@H]12)c1ccco1` (some centres undefined), the normalized intracellular growth amounted to 1.09 ± 0.063 (time point: T3 (3 h)) and 0.977 ± 0.23 (time point: Tfinal (~6 h)).
For the compound `O=C(O)C1=C(CSc2nnnn2CS(=O)(=O)O)CS[C@@H]2[C@H](NC(=O)[C@H](O)c3ccccc3)C(=O)N12`, the normalized intracellular growth runs as follows: (time point: T3 (3 h)) 0.979 ± 0.034; (time point: Tfinal (~6 h)) 0.824 ± 0.19.
For `CO/N=C(\C(=O)N[C@@H]1C(=O)N2C(C(=O)O)=C(CSc3nnnn3C)CS[C@H]12)c1csc(N)n1`, in that order: 0.987 ± 0.052 and 0.935 ± 0.032.
